Read-out in assay [1]: Pyruvate Dehydrogenase Kinase 4 (PDK4), PDK4 (gene 5166)
As to the kind of experiment: LTEA_HepaRG_PDK4: Life Technologies and Expression Analysis (LTEA) Assay for Pyruvate Dehydrogenase Kinase 4 (PDK4) using HepaRG (AID 2283525). To be noted: mRNA level, 48 h; actives raise or lower the signal. The method, boiled down:
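In this multiplexed human HepaRG expression assay, cells are treated 48 h with test chemicals across an eight-point range starting at 100 uM. PDK4 mRNA changes, normalized to ACTB/GAPDH/POLR2A, are fitted in both directions relative to vehicle.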

Read-out in assay [2]: NAD(P)H dehydrogenase [quinone] 1 (NQO1), NQO1 (gene 1728)
As to the kind of experiment: LTEA_HepaRG_NQO1: Life Technologies and Expression Analysis (LTEA) Assay for NAD(P)H dehydrogenase [quinone] 1 (NQO1) using HepaRG (AID 2283526). As to conditions: mRNA level, 48 h; actives raise or lower the signal. The gist of the method: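 Differentiated HepaRG cells, plated 48 h and then switched to serum-free induction medium, were exposed in duplicate for 48 h to 8-point half-log concentrations up to 100 uM in 0.5% DMSO. mRNA measured by qRT-PCR, normalized to ACTB, GAPDH, POLR2A; bidirectional fit versus DMSO.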

Read-out in assay [3]: Nuclear factor erythroid 2-related factor 2 (Homo sapiens) (UniProt Q16236)
As to the kind of experiment: LTEA_HepaRG_NFE2L2: Life Technologies and Expression Analysis (LTEA) Assay for Nuclear factor erythroid 2-related factor 2 (NFE2L2) Transcription Factor using HepaRG (AID 2283527).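 Further: TaqMan qRT-PCR transcript level normalised to ACTB GAPDH and POLR2A housekeeping genes.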 As to conditions: mRNA level, 48 h; actives raise or lower the signal. The method, boiled down:
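Transcript level of NFE2L2 is the read-out, measured by microfluidic TaqMan qRT-PCR and normalized to three housekeeping genes. Human HepaRG cultures received test chemical for 48 h at up to 100 uM in half-log steps. Gain or loss of signal is fitted relative to 0.5% DMSO.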

Read-out in assay [4]: succinate dehydrogenase complex iron sulfur subunit B (SDHB), SDHB (gene 6390)
The assay can be described thus: LTEA_HepaRG_SDHB: Life Technologies and Expression Analysis (LTEA) Assay for succinate dehydrogenase complex iron sulfur subunit B (SDHB) using HepaRG (AID 2283528). As to conditions: mRNA level, 48 h; actives raise or lower the signal. The gist of the method: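 HepaRG, 48 h exposure, 8-pt half-log series from 100 uM in 0.5% DMSO, duplicates. Readout: SDHB mRNA by Fluidigm qRT-PCR vs housekeeping genes; bidirectional fit relative to DMSO.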

Read-out in assay [5]: Signal transducer and activator of transcription 3 (Homo sapiens) (UniProt P40763)
The assay can be described thus: LTEA_HepaRG_STAT3: Life Technologies and Expression Analysis (LTEA) Assay for Signal transducer and activator of transcription (STAT3) using HepaRG (AID 2283529). As to conditions: mRNA level, 48 h; actives raise or lower the signal. The method, boiled down: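 Read-out is STAT3 mRNA level by qRT-PCR, normalized to three housekeeping genes, in human HepaRG liver cells treated for 48 h. Concentrations ran from 100 uM downward in half-log steps; curves were fitted for gain or loss relative to 0.5% DMSO.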

Read-out in assay [6]: solute carrier (SLCO1B1), SLCO1B1 (gene 10599)
The assay can be described thus: LTEA_HepaRG_SLCO1B1: Life Technologies and Expression Analysis (LTEA) Assay for solute carrier (SLCO1B1) using HepaRG (AID 2283530). To be noted: mRNA level, 48 h; actives raise or lower the signal. The gist of the method: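 Human HepaRG cultures treated for 48 h with an eight-concentration half-log series topping at 100 uM; SLCO1B1 measured by qRT-PCR and fitted bidirectionally relative to DMSO.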

Read-out in assay [7]: sulfotransferase 2A1 (SULT2A1), SULT2A1 (gene 6822)
As to the kind of experiment: LTEA_HepaRG_SULT2A1: Life Technologies and Expression Analysis (LTEA) Assay for sulfotransferase 2A1 (SULT2A1) using HepaRG (AID 2283531). To be noted: mRNA level, 48 h; actives raise or lower the signal. The method, boiled down: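 Gene-expression endpoint in a human liver cell line: SULT2A1 mRNA change after 48 h chemical treatment, curves fitted in both directions relative to 0.5% DMSO vehicle. Concentrations spanned eight half-log steps from 100 uM.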

Read-out in assay [8]: Transforming Growth Factor (TGFA), TGFA (gene 7039)
The assay can be described thus: LTEA_HepaRG_TGFA: Life Technologies and Expression Analysis (LTEA) Assay for Transforming Growth Factor (TGFA) using HepaRG (AID 2283532). As to conditions: mRNA level, 48 h; actives raise or lower the signal. The gist of the method:
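HepaRG (human liver line), 48 h exposure, 8 conc. half-log down from 100 uM, 0.5% DMSO vehicle, duplicates; serum-free induction medium. TGFA mRNA by TaqMan qRT-PCR, ACTB/GAPDH/POLR2A normalization; gain/loss fit vs DMSO.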

Read-out in assay [9]: Transforming Growth Factor (TGFB1), TGFB1 (gene 7040)
As to the kind of experiment: LTEA_HepaRG_TGFB1: Life Technologies and Expression Analysis (LTEA) Assay for Transforming Growth Factor (TGFB1) Transporter using HepaRG (AID 2283533). As to conditions: mRNA level, 48 h; actives raise or lower the signal. The gist of the method:
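Eight-point concentration-response (max 100 uM, half-log) in HepaRG under serum-free induction conditions, 48 h. TGFB1 mRNA by qRT-PCR, housekeeping-normalized.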

Read-out in another assay: TIMP1, TIMP1 (gene 7076)
The assay can be described thus: LTEA_HepaRG_TIMP1: Life Technologies and Expression Analysis (LTEA) Assay for TIMP1 using HepaRG (AID 2283534). As to conditions: mRNA level, 48 h; actives raise or lower the signal. The gist of the method: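 TIMP1 induction or repression in HepaRG cells after 48 h chemical exposure (eight concentrations, highest 100 uM), assessed by normalized qRT-PCR with bidirectional fitting to DMSO controls.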

Read-out in assay [10]: Tumor necrosis factor receptor 1 (TNFRSF1A), TNFRSF1A (gene 7132)
The assay can be described thus: LTEA_HepaRG_TNFRSF1A: Life Technologies and Expression Analysis (LTEA) Assay for Tumor necrosis factor receptor 1 (TNFRSF1A) using HepaRG (AID 2283535). As to conditions: mRNA level, 48 h; actives raise or lower the signal. The method, boiled down: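 Assay uses 48 h chemical treatment of differentiated HepaRG monolayers, tested in duplicate at eight concentrations from 100 uM downward in 0.5% DMSO. mRNA is normalized to ACTB, GAPDH and POLR2A, with induction or suppression fitted relative to vehicle.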

Read-out in assay [11]: Thyroid Hormone Responsive (THRSP), THRSP (gene 7069)
As to the kind of experiment: LTEA_HepaRG_THRSP: Life Technologies and Expression Analysis (LTEA) Assay for Thyroid Hormone Responsive (THRSP) using HepaRG (AID 2283536). To be noted: mRNA level, 48 h; actives raise or lower the signal. The gist of the method:
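mRNA induction or loss relative to 0.5% DMSO vehicle was fitted bidirectionally across an eight-point curve whose highest exposure was 100 uM. Human HepaRG liver cells received chemicals in duplicate over 48 h before RNA extraction.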

Read-out in assay [12]: UDP glucuronosyltransferase (UGT1A1), UGT1A1 (gene 54658)
The assay can be described thus: LTEA_HepaRG_UGT1A1: Life Technologies and Expression Analysis (LTEA) Assay for UDP glucuronosyltransferase (UGT1A1) using HepaRG (AID 2283538). To be noted: mRNA level, 48 h; actives raise or lower the signal. The gist of the method: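 Differentiated human HepaRG cells in serum-free induction medium were exposed in duplicate for 48 h to eight half-log concentrations up to 100 uM in 0.5% DMSO. UGT1A1 mRNA was quantified by TaqMan qRT-PCR, normalized to ACTB, GAPDH and POLR2A, and fitted bidirectionally against DMSO.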

Read-out in assay [13]: UDP glucuronosyltransferase (UGT1A6), UGT1A6 (gene 54578)
The assay can be described thus: LTEA_HepaRG_UGT1A6: Life Technologies and Expression Analysis (LTEA) Assay for UDP glucuronosyltransferase (UGT1A6) using HepaRG (AID 2283539). As to conditions: mRNA level, 48 h; actives raise or lower the signal. The gist of the method:
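Measures mRNA change in HepaRG hepatic cells exposed 48 h to chemicals (eight-point, maximum 100 uM, 0.5% DMSO vehicle) in serum-free induction medium. Expression normalized to endogenous controls; DMSO served as negative control and baseline.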

Read-out in assay [14]: X-box binding protein 1 (XBP1), XBP1 (gene 7494)
The assay can be described thus: LTEA_HepaRG_XBP1: Life Technologies and Expression Analysis (LTEA) Assay for X-box binding protein 1 (XBP1) using HepaRG (AID 2283540). As to conditions: mRNA level, 48 h; actives raise or lower the signal. The method, boiled down: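 Eight concentrations (half-log, highest 100 uM, 0.5% DMSO) tested in duplicate on HepaRG cells over 48 h in serum-free induction medium; qRT-PCR of XBP1 normalised to ACTB, GAPDH, POLR2A.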

Assay [15] can be described thus: LTEA_HepaRG_LDH_cytotoxicity: Cytotoxicity Assessment in the Life Technologies and Expression Analysis (LTEA) Assay (AID 2283563; active means hit-call score of the fitted dose curve at least 0.9, where 1 is the maximum;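 on AC50: LDH activity released into spent culture medium as a marker of cell death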). The method, boiled down: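 Spent-medium LDH after 48 h chemical exposure of HepaRG cells in serum-free induction medium; eight concentrations, half-log dilutions from 100 uM, duplicate wells, fitted upward relative to 0.5% DMSO.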
Assay [16] can be described thus: ATG_XTT_Cytotoxicity: Cytotoxicity Assessment in the Attagene TRANS-FACTORIAL HepG2 Assay (AID 2283584; active means hit-call score of the fitted dose curve at least 0.9, where 1 is the maximum). The method, boiled down: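 24 h chemical exposure of reporter-transfected HepG2; XTT signal loss vs DMSO indicates cytotoxicity.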
A short description of assay [17]: TOX21_p53_BLA_p2_viability: Viability Assessment in the Tox21 HCT-116 p53 Agonism Beta-lactamase Assay, Phase 2 (AID 2283591; active means hit-call score of the fitted dose curve at least 0.9, where 1 is the maximum;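 further: compound exposure lasted 16 h at 37 °C; actives lower the ATP signal meaning cytotoxicity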). The method, boiled down:
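Cytotoxicity readout: CellTiter-Glo ATP luminescence, 30 min at room temperature, after the beta-lactamase read. Cells were HCT116 exposed 16 h at 37C to compounds pin-transferred at 217-fold dilution from DMSO stocks.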

The target in assay [18] is Cellular tumor antigen p53 (Homo sapiens) (UniProt P04637). The assay can be described thus: TOX21_p53_BLA_p2_ratio: Tox21 HCT-116 p53 Agonism Beta-lactamase Assay, Ratio, Phase 2 (AID 2283592; active means hit-call score of the fitted dose curve at least 0.9, where 1 is the maximum). The method, boiled down: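 Human colon HCT116 cells with an inducible p53 beta-lactamase reporter are exposed to test chemicals for 16 h at 37C. Reporter induction is read as the 460/530 nm emission ratio after CCF4-AM loading, normalized to DMSO.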

Read-out in assay [19]: Cellular tumor antigen p53 (Homo sapiens) (UniProt P04637)
As to the kind of experiment: LTEA_HepaRG_TP53: Life Technologies and Expression Analysis (LTEA) Assay for Tumor Protein P53 (TP53) using HepaRG (AID 2283537). As to conditions: mRNA level, 48 h; actives raise or lower the signal. The method, boiled down:
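HepaRG, 48 h exposure, top 100 uM, half-log 8-point, 0.5% DMSO vehicle, duplicates. Read: TP53 mRNA by TaqMan qRT-PCR, normalised to ACTB/GAPDH/POLR2A; bidirectional fit vs DMSO.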

Inconclusive results are not listed. More than one record can exist for a structure, and the calls need not agree. The source made the active and inactive calls. How the source made its calls, unless noted: active means hit-call score of the fitted dose curve at least 0.9, where 1 is the maximum; inactive means score below 0.9.

This passage reports outcome and AC50 results from PubChem BioAssay (EPA / NIEHS).

Chain of Cellular tumor antigen p53 (Homo sapiens) (P04637 whole entry, looked up): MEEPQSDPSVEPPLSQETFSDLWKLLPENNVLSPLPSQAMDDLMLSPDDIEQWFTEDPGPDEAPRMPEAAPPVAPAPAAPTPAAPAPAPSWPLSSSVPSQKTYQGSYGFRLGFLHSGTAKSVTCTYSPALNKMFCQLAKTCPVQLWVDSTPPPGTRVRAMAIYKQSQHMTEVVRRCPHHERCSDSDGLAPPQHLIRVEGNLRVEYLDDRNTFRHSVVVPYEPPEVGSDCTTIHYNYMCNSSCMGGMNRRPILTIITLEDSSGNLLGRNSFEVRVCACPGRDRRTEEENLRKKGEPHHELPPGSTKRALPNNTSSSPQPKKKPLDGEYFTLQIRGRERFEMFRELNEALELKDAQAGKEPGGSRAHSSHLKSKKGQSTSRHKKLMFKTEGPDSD
Chain of Nuclear factor erythroid 2-related factor 2 (Homo sapiens) (Q16236 whole entry, looked up): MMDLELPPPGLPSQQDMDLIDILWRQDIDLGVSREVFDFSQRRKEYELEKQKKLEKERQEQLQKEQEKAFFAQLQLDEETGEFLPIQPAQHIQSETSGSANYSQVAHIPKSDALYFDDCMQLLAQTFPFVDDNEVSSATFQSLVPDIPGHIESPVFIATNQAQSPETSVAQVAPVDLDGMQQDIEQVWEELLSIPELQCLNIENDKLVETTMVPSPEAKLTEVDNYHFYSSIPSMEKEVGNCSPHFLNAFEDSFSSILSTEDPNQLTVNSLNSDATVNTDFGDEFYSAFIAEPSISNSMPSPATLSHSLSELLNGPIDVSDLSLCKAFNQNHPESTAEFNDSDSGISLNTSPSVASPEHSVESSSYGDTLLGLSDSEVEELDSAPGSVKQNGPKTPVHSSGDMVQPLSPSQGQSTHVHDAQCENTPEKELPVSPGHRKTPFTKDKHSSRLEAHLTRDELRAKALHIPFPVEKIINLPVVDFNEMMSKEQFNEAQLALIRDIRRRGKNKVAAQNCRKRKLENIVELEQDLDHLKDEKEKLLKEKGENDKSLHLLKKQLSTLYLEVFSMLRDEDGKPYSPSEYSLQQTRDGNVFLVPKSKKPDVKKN
Chain of Signal transducer and activator of transcription 3 (Homo sapiens) (P40763 whole entry, looked up): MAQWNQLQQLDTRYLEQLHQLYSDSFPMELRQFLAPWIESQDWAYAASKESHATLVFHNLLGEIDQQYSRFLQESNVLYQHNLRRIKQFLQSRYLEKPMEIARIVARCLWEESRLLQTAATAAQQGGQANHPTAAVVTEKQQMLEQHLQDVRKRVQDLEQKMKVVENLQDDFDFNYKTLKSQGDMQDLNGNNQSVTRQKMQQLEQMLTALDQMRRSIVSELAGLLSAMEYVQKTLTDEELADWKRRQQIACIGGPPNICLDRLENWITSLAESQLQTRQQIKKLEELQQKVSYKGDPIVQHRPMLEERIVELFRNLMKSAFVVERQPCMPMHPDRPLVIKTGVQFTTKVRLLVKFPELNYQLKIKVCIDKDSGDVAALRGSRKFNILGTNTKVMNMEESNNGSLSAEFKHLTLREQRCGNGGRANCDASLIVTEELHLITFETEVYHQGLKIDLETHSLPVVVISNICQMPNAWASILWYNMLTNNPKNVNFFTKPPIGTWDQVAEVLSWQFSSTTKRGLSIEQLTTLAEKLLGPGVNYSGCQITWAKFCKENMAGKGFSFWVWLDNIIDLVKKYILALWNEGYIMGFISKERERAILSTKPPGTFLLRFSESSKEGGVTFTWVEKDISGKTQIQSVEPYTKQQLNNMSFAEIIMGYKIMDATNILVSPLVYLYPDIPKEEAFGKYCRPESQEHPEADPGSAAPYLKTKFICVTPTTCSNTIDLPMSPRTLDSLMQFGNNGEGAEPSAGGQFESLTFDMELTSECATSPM

For `O=S(=O)(O)C(F)(F)C(F)(F)C(F)(F)C(F)(F)F`, the compound was classed as inactive in [1], in [2], in assay [3], in [4], in assay [5] and in assay [6]. The outcome in assay [7] was “inactive”; in [8], “inactive”; in assay [9] it was “inactive”; with TIMP1, TIMP1 (gene 7076), “inactive”; in [10], “inactive”; in assay [11], “inactive”. In addition, the call in assay [12], in [13], in assay [14], in [15], in [16] and in assay [17] was inactive. In addition, the outcome in [18] was inactive.
Regarding `CC(C)(c1ccccc1)c1ccc(O)cc1`, the call in assay [1], in assay [2], in assay [3], in [4], in assay [5] and in [6] was inactive. The outcome in assay [7] is “inactive”; in assay [8], “inactive”; in assay [9] it was “inactive”; in the assay with TIMP1, TIMP1 (gene 7076) it was “inactive”; in [10] it was “inactive”; in [12], “inactive”. For the same compound, the outcome in assay [13], in assay [14], in assay [16], in [17] and in assay [18] was inactive. Also, the AC50 in assay [11] is 78.2 µM (active); in assay [15], 76.7 µM (active); in assay [17] it was 80.1 µM (active); in assay [18], 74 µM (active).
`Clc1ccc(C(Cl)(Cl)Cl)cc1`: the compound was classed as inactive in assay [1], in assay [2], in assay [3], in [4], in [5] and in [6]. The outcome in assay [7] was “inactive”; in assay [8], “inactive”; in assay [9], “inactive”; with TIMP1, TIMP1 (gene 7076), “inactive”; in assay [10], “inactive”; in [11] it was “inactive”. Moreover, the call in assay [19], in assay [12], in assay [13], in assay [14], in [15] and in assay [16] was inactive. The result in assay [17] and in assay [18] was inactive.
